Several values for one entry are separate records, joined by “and”; a condition that tells them apart may be missing. Equal values may be shown once. About 2,000 (36%) of roughly 5,500 compounds were called active. Roughly 18% stayed inconclusive and do not appear here. Rule as the data show it: active = normalized growth mostly below about 0.91 (no sharp cut-off); inconclusive = no clear call, values can overlap the other calls; inactive = mostly above about 0.92. Some of the results follow.
Assay: chemical genetic growth profiling, strain panel (AID 1159580);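 also: tested at 20 µM; growth read once vehicle control cultures reached saturation at 30 °C; 1 = growth at the plate median or of vehicle wells; lower values mean less growth of the strain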
Conditions: growth OD

Measured: normalized growth

CC(CCc1ccccc1)NC(C)C(O)c1ccc(O)cc1 (stereo not given)
inactive: S. cerevisiae deletion strains, locus YJR075W, strain HOC1, hits give low values 1.01 | S. cerevisiae deletion strains, locus YKL009W, strain mrt4, hits give low values 0.988 | S. cerevisiae deletion strains, locus YKL068W, hits give low values 0.987 | S. cerevisiae deletion strains, locus YKL085W, strain MDH1 (second series), hits give low values 0.997 | S. cerevisiae deletion strains, locus YKL085W, strain MDH1, hits give low values 0.997 | S. cerevisiae deletion strains, locus YKL160W, strain elf1, hits give low values 1 | S. cerevisiae deletion strains, locus YKL190W, strain CNB1, hits give low values 0.99 | S. cerevisiae deletion strains, locus YKR001C, strain vps1, hits give low values 0.97 | S. cerevisiae deletion strains, locus YKR026C, strain gcn3, hits give low values 1 | S. cerevisiae deletion strains, locus YKR091W, strain srl3, hits give low values 1 | S. cerevisiae deletion strains, locus YLL001W, strain dnm1, hits give low values 1.01 | S. cerevisiae deletion strains, locus YLL026W, hits give low values 1 | S. cerevisiae deletion strains, locus YLL041C, strain sdh2, hits give low values 0.999 | S. cerevisiae deletion strains, locus YLR027C, strain aat2, hits give low values 0.994 | S. cerevisiae deletion strains, locus YLR039C, strain RIC1, hits give low values 1.01 | S. cerevisiae deletion strains, locus YLR058C, strain SHM2, hits give low values 0.976 | S. cerevisiae deletion strains, locus YLR102C, strain apc9, hits give low values 0.99 | S. cerevisiae deletion strains, locus YLR113W, strain HOG1, hits give low values 0.995 | S. cerevisiae deletion strains, locus YLR221C, strain rsa3, hits give low values 1.02 | S. cerevisiae deletion strains, locus YLR258W, strain gsy2, hits give low values 1 | S. cerevisiae deletion strains, locus YLR262C, strain YPT6 (second series), hits give low values 0.96 | S. cerevisiae deletion strains, locus YLR262C, strain YPT6, hits give low values 0.99 | S. cerevisiae deletion strains, locus YLR268W, strain sec22, hits give low values 1.04 | S. cerevisiae deletion strains, locus YLR320W, strain mms22, hits give low values 1.02 | S. cerevisiae deletion strains, locus YLR330W, strain CHS5, hits give low values 0.997 | S. cerevisiae deletion strains, locus YLR342W, strain FKS1 (second series), hits give low values 1.01 | S. cerevisiae deletion strains, locus YLR342W, strain FKS1, hits give low values 1 | S. cerevisiae deletion strains, locus YLR357W, strain rsc2, hits give low values 0.983 | S. cerevisiae deletion strains, locus YLR370C, strain arc18, hits give low values 1 | S. cerevisiae deletion strains, locus YLR371W, strain rom2, hits give low values 0.974 | S. cerevisiae deletion strains, locus YLR384C, strain iki3, hits give low values 1.01 | S. cerevisiae deletion strains, locus YLR418C, strain cdc73, hits give low values 0.997 | S. cerevisiae deletion strains, locus YML016C, strain PPZ1, hits give low values 0.993 | S. cerevisiae deletion strains, locus YML032C, strain rad52, hits give low values 1 | S. cerevisiae deletion strains, locus YML120C, strain ndi1, hits give low values 1.01 | S. cerevisiae deletion strains, locus YML124C, strain tub3, hits give low values 0.982 | S. cerevisiae deletion strains, locus YMR058W, strain fet3, hits give low values 0.998 | S. cerevisiae deletion strains, locus YMR078C, strain ctf18, hits give low values 0.987 | S. cerevisiae deletion strains, locus YMR125W, strain sto1, hits give low values 1.01 | S. cerevisiae deletion strains, locus YMR129W, hits give low values 0.984 | S. cerevisiae deletion strains, locus YMR205C, strain PFK2, hits give low values 1.02 | S. cerevisiae deletion strains, locus YMR223W, strain ubp8, hits give low values 0.989 | S. cerevisiae deletion strains, locus YMR231W, strain pep5, hits give low values 1 | S. cerevisiae deletion strains, locus YMR263W, strain SAP30, hits give low values 1.01 | S. cerevisiae deletion strains, locus YMR307W, strain GAS1, hits give low values 1.05 | S. cerevisiae deletion strains, locus YNL067W, strain RPL9B, hits give low values 0.995 | S. cerevisiae deletion strains, locus YNL071W, strain lat1, hits give low values 0.999 | S. cerevisiae deletion strains, locus YNL128W, strain TEP1, hits give low values 1.01 | S. cerevisiae deletion strains, locus YNL153C, strain GIM3, hits give low values 1 | S. cerevisiae deletion strains, locus YNL175C, strain NOP13, hits give low values 1.01 | S. cerevisiae deletion strains, locus YNL183C, strain NPR1, hits give low values 0.944 | S. cerevisiae deletion strains, locus YNL197C, strain WHI3, hits give low values 1.01 | S. cerevisiae deletion strains, locus YNL209W, strain ssb2, hits give low values 1 | S. cerevisiae deletion strains, locus YNL224C, strain SQS1, hits give low values 1.01 | S. cerevisiae deletion strains, locus YNL233W, strain BNI4, hits give low values 0.992 | S. cerevisiae deletion strains, locus YNL248C, strain rpa49, hits give low values 0.991 | S. cerevisiae deletion strains, locus YNL250W, strain rad50, hits give low values 0.986 | S. cerevisiae deletion strains, locus YNL271C, strain bni1, hits give low values 0.994 | S. cerevisiae deletion strains, locus YNL298W, strain CLA4, hits give low values 1.01 | S. cerevisiae deletion strains, locus YNL307C, strain MCK1, hits give low values 0.987 | S. cerevisiae deletion strains, locus YNL322C, strain KRE1 (second series), hits give low values 1.01 | S. cerevisiae deletion strains, locus YNL322C, strain KRE1, hits give low values 0.994 and 0.998 | S. cerevisiae deletion strains, locus YNR049C, strain mso1, hits give low values 1 | S. cerevisiae deletion strains, locus YNR052C, strain pop2, hits give low values 1 | S. cerevisiae deletion strains, locus YOL006C, strain TOP1, hits give low values 0.948 | S. cerevisiae deletion strains, locus YOL012C, strain htz1 1.21 | S. cerevisiae deletion strains, locus YOL147C, strain pex11, hits give low values 0.99 | S. cerevisiae deletion strains, locus YOR001W, strain rrp6, hits give low values 0.989 | S. cerevisiae deletion strains, locus YOR061W, strain CKA2, hits give low values 0.962 | S. cerevisiae deletion strains, locus YOR069W, strain VPS5, hits give low values 0.996 | S. cerevisiae deletion strains, locus YOR070C, strain gyp1, hits give low values 0.999 | S. cerevisiae deletion strains, locus YOR080W, strain dia2, hits give low values 0.994 | S. cerevisiae deletion strains, locus YOR083W, strain WHI5 (second series), hits give low values 1.01 | S. cerevisiae deletion strains, locus YOR083W, strain WHI5, hits give low values 1 | S. cerevisiae deletion strains, locus YOR106W, strain vam3, hits give low values 0.985 | S. cerevisiae deletion strains, locus YOR136W, strain idh2, hits give low values 0.988 | S. cerevisiae deletion strains, locus YOR144C, strain elg1, hits give low values 0.992 | S. cerevisiae deletion strains, locus YOR184W, strain ser1, hits give low values 0.99 | S. cerevisiae deletion strains, locus YOR231W, strain MKK1, hits give low values 1.02 | S. cerevisiae deletion strains, locus YOR265W, strain rbl2, hits give low values 1.01 | S. cerevisiae deletion strains, locus YOR270C, strain vph1, hits give low values 0.979 | S. cerevisiae deletion strains, locus YOR290C, strain snf2, hits give low values 1.01 | S. cerevisiae deletion strains, locus YOR316C, strain cot1, hits give low values 0.995 | S. cerevisiae deletion strains, locus YPL051W, strain arl3, hits give low values 1.02 | S. cerevisiae deletion strains, locus YPL078C, strain atp4, hits give low values 1 | S. cerevisiae deletion strains, locus YPL106C, strain sse1, hits give low values 0.977 | S. cerevisiae deletion strains, locus YPL240C, strain hsp82, hits give low values 1 | S. cerevisiae deletion strains, locus YPL241C, strain CIN2, hits give low values 0.997 | S. cerevisiae deletion strains, locus YPL256C, strain CLN2, hits give low values 0.969 | S. cerevisiae deletion strains, locus YPR119W, strain clb2, hits give low values 0.981 | S. cerevisiae deletion strains, locus YPR141C, strain kar3, hits give low values 0.976 | S. cerevisiae deletion strains, locus YPR163C, strain tif3, hits give low values 0.986 | S. cerevisiae deletion strains, locus YPR167C, strain met16, hits give low values 0.989 | S. cerevisiae deletion strains, strain wtn01, hits give low values 1 | S. cerevisiae strains, strain wild type, hits give low values 0.995

— PubChem BioAssay AID1159580 (chemical genetic matrix, 2015)
